# Measured values from the supplement of paper PMC8728848.
# The entries come from a sample that favours the strongest signals as a whole.
# B1: Clec18Av1 (Homo sapiens), A5D8T8 (protein)
# chain: MLHPETSPGRGHLLAVLLALLGTAWAEVWPPQLQEQAPMAGALNRKESFLLLSLHNRLRSWVQPPAADMRRLDWSDSLAQLAQARAALCGTPTPSLASGLWRTLQVGWNMQLLPAGLVSFVEVVSLWFAEGQRYSHAAGECARNATCTHYTQLVWATSSQLGCGRHLCSAGQAAIEAFVCAYSPRGNWEVNGKTIVPYKKGAWCSLCTASVSGCFKAWDHAGGLCEVPRNPCRMSCQNHGRLNISTCHCHCPPGYTGRYCQVRCSLQCVHGRFREEECSCVCDIGYGGAQCATKVHFPFHTCDLRIDGDCFMVSSEADTYYRARMKCQRKGGVLAQIKSQKVQDILAFYLGRLETTNEVIDSDFETRNFWIGLTYKTAKDSFRWATGEHQAFTSFAFGQPDNHGFGNCVELQASAAFNWNDQRCKTRNRYICQFAQEHISRWGPGS
# How the values were obtained:
# Assay in all cases: glycan array binding signal (z-score within array); higher = stronger binding
# Details in all cases: glycan notation: IUPAC condensed, linker removed
# [1] = biological target: Fuc(a1-2)Gal(b1-3)GalNAc(b1-3)Gal(a1-4)Gal(b1-4)Glc
# Summary of the method: (§1)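 Glycan array data came from 3228 arrays in the Consortium for Functional Glycomics database, and only arrays with an available protein sequence were kept. Glycan names were put into IUPAC-condensed notation, and columns mapping to the same glycan were averaged. The binding signal is a within-array Z-score, averaged across arrays of one protein sequence run at different concentrations or buffers and across linkers. A negative Z-score can be read as non-binding.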
# [2] = biological target: Fuc(a1-2)Gal(b1-3)GlcNAc(b1-3)[Fuc(a1-2)Gal(b1-3)GlcNAc(b1-6)]GalNAc
# Summary of the method: as §1
# [3] = biological target: Fuc(a1-2)Gal(b1-4)[Fuc(a1-3)]GlcNAc
# Summary of the method: as §1
# [4] = biological target: Fuc(a1-2)[Gal(a1-3)]Gal(b1-4)GlcNAc(b1-2)Man(a1-3)[Fuc(a1-2)[Gal(a1-3)]Gal(b1-4)GlcNAc(b1-2)Man(a1-6)]Man(b1-4)GlcNAc(b1-4)GlcNAc
# Summary of the method: as §1
# [5] = biological target: Fuc(a1-2)[Gal(a1-3)]Gal(b1-4)[Fuc(a1-3)]GlcNAc(b1-3)GalNAc
# Summary of the method: as §1
# [6] = biological target: Fuc(a1-2)[GalNAc(a1-3)]Gal(b1-3)GlcNAc
# Summary of the method: as §1
# [7] = biological target: Fuc(a1-3)[Gal(b1-4)]GlcNAc(b1-3)GalNAc
# Summary of the method: as §1
# [8] = biological target: Fuc(a1-3)[Gal3S(b1-4)]GlcNAc
# Summary of the method: as §1
# [9] = biological target: Gal(a1-3)Gal(b1-3)GlcNAc(b1-2)Man
# Summary of the method: as §1
# [10] = biological target: Gal(a1-6)Glc
# Summary of the method: as §1
# [11] = biological target: Gal(b1-3)GlcNAc(a1-6)Gal(b1-4)GlcNAc
# Summary of the method: as §1
# [12] = biological target: Gal(b1-4)GlcNAc(b1-2)Man(a1-3)[Gal(b1-4)GlcNAc(b1-2)Man(a1-6)][Gal(b1-4)GlcNAc(b1-4)]Man(b1-4)GlcNAc(b1-4)[Fuc(a1-6)]GlcNAc
# Summary of the method: as §1
# [13] = biological target: Gal(b1-4)GlcNAc(b1-2)Man(a1-3)[Gal(b1-4)GlcNAc(b1-2)Man(a1-6)][GlcNAc(b1-4)]Man(b1-4)GlcNAc(b1-4)[Fuc(a1-6)]GlcNAc
# Summary of the method: as §1
# [14] = biological target: Gal(b1-4)GlcNAc(b1-2)[Gal(b1-4)GlcNAc(b1-6)]Man(a1-6)[GlcNAc(b1-4)][Gal(b1-4)GlcNAc(b1-2)Man(a1-3)]Man(b1-4)GlcNAc(b1-4)GlcNAc
# Summary of the method: as §1
# [15] = biological target: Gal(b1-4)GlcNAc(b1-3)Gal(b1-3)GalNAc
# Summary of the method: as §1
# [16] = biological target: Gal(b1-4)GlcNAc(b1-3)Gal(b1-4)GlcNAc(b1-2)Man(a1-3)[Gal(b1-4)GlcNAc(b1-3)Gal(b1-4)GlcNAc(b1-2)Man(a1-6)]Man(b1-4)GlcNAc(b1-4)[Fuc(a1-6)]GlcNAc
# Summary of the method: as §1
# [17] = biological target: Gal3S(b1-3)GalNAc
# Summary of the method: as §1
# [18] = biological target: GlcA3S(b1-3)Gal(b1-4)GlcNAc(b1-2)Man
# Summary of the method: as §1
# [19] = biological target: GlcNAc(a1-4)Gal(b1-4)GlcNAc(b1-3)Gal(b1-4)Glc
# Summary of the method: as §1
# [20] = biological target: GlcNAc(a1-4)Gal(b1-4)GlcNAc(b1-3)Gal(b1-4)[Fuc(a1-3)]GlcNAc(b1-3)Gal(b1-4)[Fuc(a1-3)]GlcNAc
# Summary of the method: as §1
# [21] = biological target: GlcNAc(b1-2)Man(a1-3)[GlcNAc(b1-2)Man(a1-6)]Man(b1-4)GlcNAc(b1-4)[Fuc(a1-6)]GlcNAc
# Summary of the method: as §1
# [22] = biological target: GlcNAc(b1-2)[GlcNAc(b1-4)]Man(a1-3)[GlcNAc(b1-4)][GlcNAc(b1-2)[GlcNAc(b1-6)]Man(a1-6)]Man(b1-4)GlcNAc(b1-4)[Fuc(a1-6)]GlcNAc
# Summary of the method: as §1
# [23] = biological target: GlcNAc(b1-2)[GlcNAc(b1-6)]Man(a1-6)[GlcNAc(b1-2)Man(a1-3)]Man(b1-4)GlcNAc(b1-4)GlcNAc
# Summary of the method: as §1
# [24] = biological target: GlcNAc(b1-3)Gal(b1-4)GlcNAc(b1-2)Man(a1-3)[GlcNAc(b1-3)Gal(b1-4)GlcNAc(b1-2)Man(a1-6)]Man(b1-4)GlcNAc(b1-4)GlcNAc
# Summary of the method: as §1
# [25] = biological target: GlcNAc(b1-3)Gal(b1-4)GlcNAc(b1-3)Gal(b1-4)GlcNAc
# Summary of the method: as §1
# [26] = biological target: GlcNAc(b1-3)Gal(b1-4)GlcNAc(b1-3)Gal(b1-4)GlcNAc(b1-2)Man(a1-3)[GlcNAc(b1-3)Gal(b1-4)GlcNAc(b1-3)Gal(b1-4)GlcNAc(b1-2)Man(a1-6)]Man(b1-4)GlcNAc(b1-4)[Fuc(a1-6)]GlcNAc
# Summary of the method: as §1
# [27] = biological target: GlcNAc(b1-3)[GlcNAc(b1-6)]GalNAc
# Summary of the method: as §1
# [28] = biological target: Kdn(a2-3)Gal(b1-4)[Fuc(a1-3)]GlcNAc
# Summary of the method: as §1
# [29] = biological target: Man(b1-4)GlcNAc
# Summary of the method: as §1
# [30] = biological target: Neu5Ac(a2-3)Gal(b1-3)GlcNAc6S
# Summary of the method: as §1
# [31] = biological target: Neu5Ac(a2-3)Gal(b1-4)GlcNAc(b1-2)[Neu5Ac(a2-3)Gal(b1-4)GlcNAc(b1-4)]Man(a1-3)[GlcNAc(b1-4)][Neu5Ac(a2-3)Gal(b1-4)GlcNAc(b1-2)[Neu5Ac(a2-3)Gal(b1-4)GlcNAc(b1-6)]Man(a1-6)]Man(b1-4)GlcNAc(b1-4)GlcNAc
# Summary of the method: as §1
# [32] = biological target: Neu5Ac(a2-3)Gal(b1-4)GlcNAc(b1-6)GalNAc
# Summary of the method: as §1
# [33] = biological target: Neu5Ac(a2-3)Gal(b1-4)[Fuc(a1-3)]GlcNAc6S
# Summary of the method: as §1
# [34] = biological target: Neu5Ac(a2-3)Gal6S(b1-4)GlcNAc
# Summary of the method: as §1
# [35] = biological target: Neu5Ac(a2-3)[Neu5Ac(a2-6)]GalNAc
# Summary of the method: as §1
# [36] = biological target: Neu5Ac(a2-6)Gal(b1-4)GlcNAc(b1-2)Man(a1-3)[GlcNAc(b1-4)][Neu5Ac(a2-6)Gal(b1-4)GlcNAc(b1-2)Man(a1-6)]Man(b1-4)GlcNAc(b1-4)GlcNAc
# Summary of the method: as §1
# [37] = biological target: Neu5Ac(a2-6)Gal(b1-4)GlcNAc(b1-2)Man(a1-3)[Neu5Ac(a2-6)Gal(b1-4)GlcNAc(b1-2)Man(a1-6)]Man(b1-4)GlcNAc(b1-4)[Fuc(a1-6)]GlcNAc
# Summary of the method: as §1
# [38] = biological target: Neu5Ac(a2-6)Gal(b1-4)GlcNAc(b1-2)Man(a1-6)[GlcNAc(b1-2)Man(a1-3)]Man(b1-4)GlcNAc(b1-4)GlcNAc
# Summary of the method: as §1
# [39] = biological target: Neu5Gc(a2-3)Gal(b1-3)[Fuc(a1-4)]GlcNAc
# Summary of the method: as §1
# [40] = biological target: Neu5Gc(a2-8)Neu5Gc(a2-6)Gal(b1-4)GlcNAc
# Summary of the method: as §1
binder,measurement,setting,value
B1,glycan array binding signal (z-score),[1],-0.849
same,glycan array binding signal (z-score),[2],4.48
same,glycan array binding signal (z-score),[3],-0.818
same,glycan array binding signal (z-score),[4],3.05
same,glycan array binding signal (z-score),[5],-0.446
same,glycan array binding signal (z-score),[6],-0.502
same,glycan array binding signal (z-score),[7],1.02
same,glycan array binding signal (z-score),[8],-0.843
same,glycan array binding signal (z-score),[9],3.22
same,glycan array binding signal (z-score),[10],-0.747
same,glycan array binding signal (z-score),[11],4.04
same,glycan array binding signal (z-score),[12],2.24
same,glycan array binding signal (z-score),[13],0.712
same,glycan array binding signal (z-score),[14],3.23
same,glycan array binding signal (z-score),[15],3.37
same,glycan array binding signal (z-score),[16],2.85
same,glycan array binding signal (z-score),[17],-0.82
same,glycan array binding signal (z-score),[18],-0.197
same,glycan array binding signal (z-score),[19],-0.356
same,glycan array binding signal (z-score),[20],4.79
same,glycan array binding signal (z-score),[21],3.54
same,glycan array binding signal (z-score),[22],-0.868
same,glycan array binding signal (z-score),[23],-0.432
same,glycan array binding signal (z-score),[24],1.53
same,glycan array binding signal (z-score),[25],-0.861
same,glycan array binding signal (z-score),[26],-0.74
same,glycan array binding signal (z-score),[27],-0.808
same,glycan array binding signal (z-score),[28],0.16
same,glycan array binding signal (z-score),[29],-0.825
same,glycan array binding signal (z-score),[30],-0.859
same,glycan array binding signal (z-score),[31],-0.868
same,glycan array binding signal (z-score),[32],1.49
same,glycan array binding signal (z-score),[33],-0.818
same,glycan array binding signal (z-score),[34],-0.585
same,glycan array binding signal (z-score),[35],-0.853
same,glycan array binding signal (z-score),[36],-0.604
same,glycan array binding signal (z-score),[37],3.58
same,glycan array binding signal (z-score),[38],4.86
same,glycan array binding signal (z-score),[39],-0.646
same,glycan array binding signal (z-score),[40],0.057
